A short description of test [1]: A CellTox Green Cytotoxicity Assay to monitor cytotoxicity in HEK293 cells - 32 hour (AID 1224881). Further: nearly all actives have a fitted effect of over 40% in size. The gist of the method: (§1)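 Read-out: fluorescence of a cell-impermeant cyanine dye staining DNA of dead cells, proportional to cytotoxicity. HEK293, 600 cells/well with reagent, compound (23 nL DMSO) added after 5 h; reads at 0, 8, 16, 24, 32, 40 h.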
Test [2] can be described thus: A CellTox Green Cytotoxicity Assay to monitor cytotoxicity in HepG2 cells - 0 hour (AID 1224882). Further: nearly all actives have a fitted effect of over 35% in size. In a few lines:
(§2)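 HepG2, 600 cells/well premixed w/ CellTox Green; 5 h settle, 37 C/5% CO2; pintool cpd add (DMSO); 37 C, 40 h; fluorescence read at 0, 8, 16, 24, 32, 40 h.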

A short description of test [3]: A CellTox Green Cytotoxicity Assay to monitor cytotoxicity in HepG2 cells - 32 hour (AID 1224883). Further: nearly all actives have a fitted effect of over 50% in size. Further: potency means the concentration at half of the fitted maximal effect. The gist of the method: as §2
Test [4] in a line: A CellTox Green Cytotoxicity Assay to monitor cytotoxicity in HEK293 cells - 8 hour (AID 1224884). Further: nearly all actives have a fitted effect of over 35% in size. In a few lines:
as §1

Test [5] in a line: qHTS RealTime-Glo MT Cell Viability Assay in HepG2 cells - 16 hour (AID 1224885). Further: nearly all actives have a fitted effect of over 50% in size. The gist of the method:
(§3)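 Viability was tracked continuously by NanoLuc luminescence from prosubstrate reduced by living HepG2 cells, at successive time points over 40 h of compound exposure. Cells with reagent were preincubated 5 h at 37 °C before compound addition.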
(In general: qHTS replaces the single test concentration by a dilution series.)

Test [6] is described as follows: A CellTox Green Cytotoxicity Assay to monitor cytotoxicity in HEK293 cells - 16 hour (AID 1224888). Further: nearly all actives have a fitted effect of over 35% in size. In a few lines: as §1
The nature of test [7]: qHTS RealTime-Glo MT Cell Viability Assay in HepG2 cells - 0 hour (AID 1224889). Further: nearly all actives have a fitted effect of over 50% in size. The gist of the method: as §3
The nature of test [8]: A CellTox Green Cytotoxicity Assay to monitor cytotoxicity in HepG2 cells - 8 hour (AID 1224890). Further: nearly all actives have a fitted effect of over 45% in size. In a few lines: as §2
A short description of test [9]: qHTS RealTime-Glo MT Cell Viability Assay in HEK293 cells - 24 hour (AID 1224886). Further: nearly all actives have a fitted effect of over 50% in size. Further: potency means the concentration at half of the fitted maximal effect. On activity change, negative = cytotoxicity: top concentration of the series differs between compounds. The gist of the method:
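Viability tracked continuously by luminescence as live cells reduce a prosubstrate for NanoLuc; HEK293 cells preincubated 5 h, compound-treated at 37 C, and read at 0, 8, 16, 24, 32 and 40 h.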

Test [10] is described as follows: qHTS RealTime-Glo MT Cell Viability Assay in HEK293 cells - 8 hour (AID 1224887). Further: nearly all actives have a fitted effect of over 50% in size. Further: potency means the concentration at half of the fitted maximal effect. On activity change, negative = cytotoxicity: top concentration of the series differs between compounds. The gist of the method: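 Luminescence readout at each listed time point; HEK293, 600 cells/well, RealTime-Glo MT reagent added with cells; compounds pinned (23 nL in DMSO) after 5 h at 37 C; continuous culture at 37 C.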

Each structure is given as a SMILES string. Unmarked numbers belong to inactive results. Records with an inconclusive call do not appear. The source made the active and inactive calls. The call rests on the fitted dose curve; in most records, active means well fitted curve in the direction sought with a large enough effect in the repeat runs; inconclusive means weak or mixed curves; inactive means no such curve, though single readings can be large; an effect the other way counts as inactive or inconclusive.
On the % scale 0 is the no-effect control and ±100 the full control effect.

As for `CN(C)CCN1CCN(c2cccc(Cl)c2)C1=O`, the Potency entry in test [1], in [2], in test [3], in test [4], in [5] and in test [6] was “inactive” each time. For the same compound, the Potency result in test [7] and in [8] was “inactive” each time.
`CCCCNS(=O)(=O)c1ccc(C)cc1`: the Potency entry in test [1], in [2], in test [4], in test [5], in [9] and in [10] was “inactive” in each case. Moreover, the Potency entry in test [7] and in test [8] was “inactive” throughout. Moreover, the Potency in [3] is 4.9 µM (active).
`COc1cc(C)ccc1O`: the Potency entry in test [1], in test [2], in test [3], in test [4], in test [5] and in test [9] was “inactive” each time. The Potency entry in test [10] and in test [8] was “inactive” throughout.
Regarding `COc1cc(S(=O)(=O)O)c(C)cc1N=Nc1c(O)ccc2cc(S(=O)(=O)O)ccc12`, the Potency result in test [1], in test [2], in test [3], in [4], in test [9] and in test [10] was “inactive” throughout. The Potency entry in test [6] and in [8] was “inactive” throughout.
Consider `COc1ccc(-c2coc3cc(O)ccc3c2=O)cc1`, for which the Potency entry in test [1], in [2], in [3], in test [4], in test [5] and in [9] was “inactive” throughout. In addition, the Potency entry in [10], in test [7] and in test [8] was “inactive” in each case.
With `COC1=C(OC)C(=O)C(CCCCCCCCCCO)=C(C)C1=O`, the Potency entry in [1], in test [2], in test [3], in test [4], in test [6] and in test [7] was “inactive” each time. Besides, the Potency result in [8] was “inactive”. Also, the Potency in test [9] was 4.25 µM (active); in test [10], 1.69 µM (active).
For the compound `Cc1ccc(C)cc1`, the Potency result in test [1], in test [2], in test [3], in test [4], in [5] and in test [9] was “inactive” in each case. The Potency result in [10] and in [8] was “inactive” in each case.
On to `CNC(=O)c1ccccc1Sc1ccc2c(/C=C/c3ccccn3)n[nH]c2c1`, for which the Potency result in [1], in test [2], in [3], in test [4], in [6] and in test [8] was “inactive” throughout. For the same compound, the Potency in test [9] is 7.56 µM (active).
`COCCOc1cc2cc(C(=O)NC3CCN(C(C)C)CC3)n(CC(=O)Nc3ccc(Cl)cn3)c2cn1`: the Potency result in test [1], in test [2], in [3], in [4], in test [5] and in test [7] was “inactive” each time. The Potency entry in test [8] is “inactive”.
Take `CCN(CCN)c1cccc(C)c1`: the Potency result in test [1], in [2], in test [3], in [4], in test [5] and in [9] was “inactive” throughout. Also, the Potency entry in test [10], in test [7] and in [8] was “inactive” throughout.
On to `COC(=O)Nc1nc2ccc(C(=O)c3ccccc3)cc2[nH]1`, for which the Potency result in test [1], in [2], in test [3], in test [4], in test [5] and in test [6] was “inactive” throughout. Also, the Potency entry in test [7] and in test [8] was “inactive” in each case.
Regarding `C=CCn1c(=O)n(CC=C)c(=O)n(CC=C)c1=O`, the Potency result in test [1], in [2], in [3], in test [4], in test [5] and in test [9] was “inactive” each time. Besides, the Potency result in [10], in test [7] and in test [8] was “inactive” each time.
With `Nc1ccc(Oc2ccc(Cl)cc2)cc1`, the Potency result in [1], in test [2], in test [3], in test [4], in [5] and in test [6] was “inactive” each time. Moreover, the Potency entry in test [8] is “inactive”. In addition, in test [9], the Potency is 24 µM (active).
For the compound `O=c1[nH]c2ccccc2n1CCCN1CCN(C(c2ccccc2)c2ccccc2)CC1`, the Potency result in test [1], in test [2], in test [4], in [6] and in test [7] was “inactive” each time. The Potency was 23.9 µM (active) in [3], 19 µM (active) in test [9] and 21.3 µM (active) in test [10].
Turning to `CCN(CC)c1ccc2c(-c3ccc(S(=O)(=O)O)cc3S(=O)(=O)[O-])c3ccc(=[N+](CC)CC)cc-3oc2c1`, the Potency entry in test [1], in [2], in test [3], in test [4], in test [5] and in test [9] was “inactive” each time. Moreover, the Potency entry in test [10], in test [7] and in test [8] was “inactive” each time.
As for `CC(C)Cn1cnc2c(N)nc3ccccc3c21`, the cytotoxicity increase in [1] was 3.99% [at 15.8 µM]; in test [3], -12% [at 15.8 µM]; in [4], 2.79% [at 15.8 µM]; in test [8], -11.4% [at 15.8 µM]. In addition, the cytotoxicity in test [2] was -9.84% [at 15.8 µM]. For the same compound, the activity change, negative = cytotoxic in test [5] was 0.56% [at 15.8 µM]. Further, the activity change in [6] is 2.2% [at 15.8 µM, active compounds read high]. In addition, the activity change, negative = cytotoxicity in [7] was 12.8% [at 15.8 µM].
Turning to `CCOC(=O)Cn1cccc1-c1nc(-c2ccc(OC)cc2)c(-c2ccc(OC)cc2)s1`, the Potency entry in test [1], in [2], in test [3], in test [4], in [9] and in test [10] was “inactive” each time. Moreover, the Potency entry in test [6], in test [7] and in [8] was “inactive” in each case.
As to `C[C@H]1NCc2cc(-c3ccc4c(=O)c(C(=O)O)cn(C5CC5)c4c3OC(F)F)ccc21`, the cytotoxicity increase was -2.38% [at 15.8 µM] in test [1], -4.67% [at 15.8 µM] in test [3], -4.13% [at 15.8 µM] in test [4] and 1.89% [at 15.8 µM] in test [8]. Also, the cytotoxicity in test [2] is -0.836% [at 15.8 µM]. Further, the activity change, negative = cytotoxic in test [5] was -14.5% [at 15.8 µM]. For the same compound, the activity change, negative = cytotoxicity in test [9] was -3.25% [at 15.8 µM]; in test [10], -3.93% [at 15.8 µM]; in test [7], -7.36% [at 15.8 µM].

For the origin of these results see PubChem BioAssay (Tox21).
